Reference: the supplement of paper PMC6089552
Hit rate of the full screen: of about 3,200 compounds, about 300 (9.4%) showed activity. For the sample, actives were picked, then their nearest neighbours and some compounds at random.

Test system: A673/TR/shEF
Assay: cell viability (LOESS-normalised, relative to median of negative controls) (log2 ratio); higher = more viable cells (less compound effect), active = hit call of the paper (over 3 MAD below the median)
Conditions: treatment time: 72 h
Method in brief: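 A673/TR/shEF Ewing sarcoma cells were plated at 1,500 per well in 384-well plates and cultured with or without doxycycline, added 24 h before compounds, to induce EWS-FLI1 shRNA knockdown. Library compounds at two or more concentrations, alongside DMSO controls, were applied for three days. Cell viability was measured by CellTiter-Glo luminescence on an Envision reader. Readings were LOESS-corrected per plate, divided by the median of negative controls and log2-transformed, and hits were wells lying at least three median absolute deviations from the median of all screened wells.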

[1] = 0.025 µM, library screen: screen1, EWS-FLI1 expression: high (no doxycycline)
[2] = 0.025 µM, library screen: screen1, EWS-FLI1 expression: low (doxycycline-induced shRNA knockdown)
[3] = 0.25 µM, library screen: screen1, EWS-FLI1 expression: high (no doxycycline)
[4] = 0.25 µM, library screen: screen1, EWS-FLI1 expression: low (doxycycline-induced shRNA knockdown)
[5] = 2.5 µM, library screen: screen1, EWS-FLI1 expression: high (no doxycycline)
[6] = 2.5 µM, library screen: screen1, EWS-FLI1 expression: low (doxycycline-induced shRNA knockdown)
[7] = 25 µM, library screen: screen1, EWS-FLI1 expression: high (no doxycycline)
[8] = 25 µM, library screen: screen1, EWS-FLI1 expression: low (doxycycline-induced shRNA knockdown)
[9] = 0.25 µM, library screen: screen2, EWS-FLI1 expression: high (no doxycycline)
[10] = 0.25 µM, library screen: screen2, EWS-FLI1 expression: low (doxycycline-induced shRNA knockdown)
[11] = 2.5 µM, library screen: screen2, EWS-FLI1 expression: high (no doxycycline)
[12] = 2.5 µM, library screen: screen2, EWS-FLI1 expression: low (doxycycline-induced shRNA knockdown)

Question: Which results are given for COc1cc(/C=C(\C#N)C(N)=O)cc(CSc2nc3ccccc3s2)c1O?
Answer: cell viability (log2) [1]: 0.119 (inactive); cell viability (log2) [2]: 0.0154 (inactive); cell viability (log2) [3]: 0.2 (inactive); cell viability (log2) [4]: -0.0796 (inactive); cell viability (log2) [5]: 0.0235 (inactive); cell viability (log2) [6]: 0.0635 (inactive); cell viability (log2) [7]: -0.058 (inactive); cell viability (log2) [8]: -0.0713 (inactive)

Question: N#CC(C#N)=C(N)/C(C#N)=C/c1cc(O)c(O)c(O)c1 was tested. Which “cell viability (log2)” value [1] did it give?
Answer: 0.289

Question: What about the “cell viability (log2)” value [2] of the same compound?
Answer: -0.0659 (inactive)

Question: What about the “cell viability (log2)” value [3] of the same compound?
Answer: 0.296

Question: What about the “cell viability (log2)” value [4] of the same compound?
Answer: -0.0126 (inactive)

Question: And the “cell viability (log2)” value [9]?
Answer: 0.21 (inactive)

Question: And the “cell viability (log2)” value [10]?
Answer: 0.0773 (inactive)

Question: And the “cell viability (log2)” value [5]?
Answer: -0.312 (active)

Question: What about the “cell viability (log2)” value [6] of the same compound?
Answer: 0.0388 (inactive)

Question: And the “cell viability (log2)” value [11]?
Answer: 0.23 (inactive)

Question: What about the “cell viability (log2)” value [12] of the same compound?
Answer: 0.0527 (inactive)

Question: And the “cell viability (log2)” value [7]?
Answer: -0.175 (active)

Question: What about the “cell viability (log2)” value [8] of the same compound?
Answer: 0.0813 (inactive)

Question: Which results are given for N#CC(C#N)=C(N)/C(C#N)=C/c1ccc2[nH]ccc2c1?
Answer: cell viability (log2) [1]: 0.369; cell viability (log2) [2]: 0.0769 (inactive); cell viability (log2) [3]: 0.269 (inactive); cell viability (log2) [4]: 0.0358 (inactive); cell viability (log2) [5]: -0.421 (active); cell viability (log2) [6]: 0.0519 (inactive); cell viability (log2) [7]: -0.203 (active); cell viability (log2) [8]: 0.0138 (inactive)

Question: CC(=O)Oc1ccc(O)cc1 was tested. Which “cell viability (log2)” value [3] did it give?
Answer: -0.0255 (inactive)

Question: And the “cell viability (log2)” value [4]?
Answer: 0.056 (inactive)

Question: What about the “cell viability (log2)” value [5] of the same compound?
Answer: 0.0239 (inactive)

Question: And the “cell viability (log2)” value [6]?
Answer: 0.00436 (inactive)

Question: COC1=CC(=O)OC(CCc2ccc(OC)c(OC)c2)C1 (stereo unspecified) was tested. Which “cell viability (log2)” value [3] did it give?
Answer: 0.144 (inactive)

Question: And the “cell viability (log2)” value [4]?
Answer: -0.00163 (inactive)

Question: What about the “cell viability (log2)” value [5] of the same compound?
Answer: 0.181 (inactive)

Question: And the “cell viability (log2)” value [6]?
Answer: 0.0406 (inactive)

Question: Which results are given for COc1cc2occ(-c3ccc(O)cc3)c(=O)c2c(OC)c1O?
Answer: cell viability (log2) [3]: 0.0883 (inactive); cell viability (log2) [4]: 0.0895 (inactive); cell viability (log2) [5]: 0.108 (inactive); cell viability (log2) [6]: 0.0533 (inactive)

Question: What does the source list for O=c1cccc2cc(O)c(O)c(O)c2c1O?
Answer: cell viability (log2) [3]: -0.000737 (inactive); cell viability (log2) [4]: -0.0453 (inactive); cell viability (log2) [5]: 0.0367 (inactive); cell viability (log2) [6]: 0.0294 (inactive)

Question: What does the source list for COc1cc(OC)c2c(=O)c(OC)c(-c3ccc(OC)c(OC)c3)oc2c1?
Answer: cell viability (log2) [3]: 0.019 (inactive); cell viability (log2) [4]: 0.0595 (inactive); cell viability (log2) [5]: 0.0902 (inactive); cell viability (log2) [6]: -0.0343 (inactive)

Question: How did the “cell viability (log2)” value [9] turn out when O=C1Cc2c([nH]c3ccc([N+](=O)[O-])cc23)-c2ccccc2N1 was run?
Answer: 0.0426 (inactive)

Question: What about the “cell viability (log2)” value [10] of the same compound?
Answer: 0.0802 (inactive)

Question: What about the “cell viability (log2)” value [11] of the same compound?
Answer: -0.122 (active)

Question: And the “cell viability (log2)” value [12]?
Answer: -0.312 (active)

Question: Which “cell viability (log2)” value [9] does the source give for O=C1Cc2c([nH]c3ccc(Br)cc23)-c2ccccc2N1 here?
Answer: 0.148 (inactive)

Question: What about the “cell viability (log2)” value [10] of the same compound?
Answer: 0.0907 (inactive)

Question: What about the “cell viability (log2)” value [11] of the same compound?
Answer: 0.128 (inactive)

Question: What about the “cell viability (log2)” value [12] of the same compound?
Answer: 0.118 (inactive)

Question: For O=c1c(-c2ccccc2)coc2cc(O)cc(O)c12, which “cell viability (log2)” value [3] is on record?
Answer: -0.0366 (inactive)

Question: What about the “cell viability (log2)” value [4] of the same compound?
Answer: 0.014 (inactive)

Question: And the “cell viability (log2)” value [5]?
Answer: 0.0821 (inactive)

Question: What about the “cell viability (log2)” value [6] of the same compound?
Answer: 0.099 (inactive)

Question: For CC(C)N1C(=O)/C(=C\c2ccco2)SC1=S, which “cell viability (log2)” value [3] is on record?
Answer: 0.136 (inactive)

Question: What about the “cell viability (log2)” value [4] of the same compound?
Answer: 0.0809 (inactive)

Question: And the “cell viability (log2)” value [5]?
Answer: 0.114 (inactive)

Question: What about the “cell viability (log2)” value [6] of the same compound?
Answer: 0.139 (inactive)

Question: What does the source list for O=C(O[C@@H]1Cc2c(O)cc(O)cc2O[C@@H]1c1cc2cc([C@H]3Oc4cc(O)cc(O)c4C[C@H]3O)cc(=O)c(O)c2c(O)c1O)c1cc(O)c(O)c(O)c1?
Answer: cell viability (log2) [3]: 0.115 (inactive); cell viability (log2) [4]: 0.032 (inactive); cell viability (log2) [5]: 0.00601 (inactive); cell viability (log2) [6]: -0.0597 (inactive)

Question: How did the “cell viability (log2)” value [3] turn out when COC(=O)c1cc(=O)c(O)c2c(O)c(O)ccc2c1 was run?
Answer: 0.103 (inactive)

Question: And the “cell viability (log2)” value [4]?
Answer: 0.0315 (inactive)

Question: What about the “cell viability (log2)” value [5] of the same compound?
Answer: 0.145 (inactive)

Question: And the “cell viability (log2)” value [6]?
Answer: 0.0325 (inactive)

Question: Which results are given for COc1cc2cccc(OC)c(=O)c2c(OC)c1OC?
Answer: cell viability (log2) [3]: 0.0955 (inactive); cell viability (log2) [4]: 0.0427 (inactive); cell viability (log2) [5]: 0.109 (inactive); cell viability (log2) [6]: 0.0214 (inactive)

Question: Which “cell viability (log2)” value [3] does the source give for COC(=O)c1cc(OC)c(=O)c2c(OC)c(OC)ccc2c1 here?
Answer: -0.0869 (active)

Question: What about the “cell viability (log2)” value [4] of the same compound?
Answer: 0.0503 (inactive)

Question: What about the “cell viability (log2)” value [5] of the same compound?
Answer: 0.0906 (inactive)

Question: And the “cell viability (log2)” value [6]?
Answer: -0.0346 (inactive)

Question: Which “cell viability (log2)” value [3] does the source give for COc1ccccc1NC(=O)C1=C(C)NC(=O)NC1c1cccc(Cl)c1 (stereo unspecified) here?
Answer: 0.0986 (inactive)

Question: And the “cell viability (log2)” value [4]?
Answer: 0.0367 (inactive)

Question: What about the “cell viability (log2)” value [5] of the same compound?
Answer: 0.0178 (inactive)

Question: And the “cell viability (log2)” value [6]?
Answer: 0.0125 (inactive)

Question: With CC(C)CCCCCOC(=O)COc1ccc(Cl)cc1Cl as the compound, how does the “cell viability (log2)” value [3] read?
Answer: 0.0385 (inactive)

Question: And the “cell viability (log2)” value [4]?
Answer: 0.102 (inactive)

Question: And the “cell viability (log2)” value [5]?
Answer: 0.111 (inactive)

Question: What about the “cell viability (log2)” value [6] of the same compound?
Answer: -0.0211 (inactive)

Question: Which “cell viability (log2)” value [3] does the source give for CC1(C)C2CC(=O)[C@]3(C)C(CC[C@@]4(C)[C@H](C(=O)O)OC(=O)C5OC543)[C@@]2(C)[C@@H](O)C[C@H]1O (stereo partly specified) here?
Answer: 0.0536 (inactive)

Question: What about the “cell viability (log2)” value [4] of the same compound?
Answer: 0.0574 (inactive)

Question: And the “cell viability (log2)” value [5]?
Answer: 0.0836 (inactive)

Question: And the “cell viability (log2)” value [6]?
Answer: 0.107 (inactive)

Question: Which “cell viability (log2)” value [3] does the source give for Cc1cc(N2CCN(c3ncccn3)CC2)n2c(nc3ccccc32)c1C#N here?
Answer: 0.119 (inactive)

Question: And the “cell viability (log2)” value [4]?
Answer: 0.0784 (inactive)

Question: And the “cell viability (log2)” value [5]?
Answer: 0.108 (inactive)

Question: What about the “cell viability (log2)” value [6] of the same compound?
Answer: 0.0845 (inactive)

Question: What does the source list for CC1(COc2ccc3c(c2)ncn3-c2ccc3cccc(N4CCC(N)CC4)c3n2)COC1?
Answer: cell viability (log2) (0.103 µM, library screen: screen3, EWS-FLI1 expression: high (no doxycycline)): -0.0477 (inactive); cell viability (log2) (0.103 µM, library screen: screen3, EWS-FLI1 expression: low (doxycycline-induced shRNA knockdown)): -0.0112 (inactive); cell viability (log2) (0.308 µM, library screen: screen3, EWS-FLI1 expression: high (no doxycycline)): 0.0251 (inactive); cell viability (log2) (0.308 µM, library screen: screen3, EWS-FLI1 expression: low (doxycycline-induced shRNA knockdown)): 0.0104 (inactive); cell viability (log2) (0.926 µM, library screen: screen3, EWS-FLI1 expression: high (no doxycycline)): 0.0241 (inactive); cell viability (log2) (0.926 µM, library screen: screen3, EWS-FLI1 expression: low (doxycycline-induced shRNA knockdown)): 0.0302 (inactive); cell viability (log2) (2.8 µM, library screen: screen3, EWS-FLI1 expression: high (no doxycycline)): 0.0311 (inactive); cell viability (log2) (2.8 µM, library screen: screen3, EWS-FLI1 expression: low (doxycycline-induced shRNA knockdown)): 0.0382 (inactive); cell viability (log2) (8.3 µM, library screen: screen3, EWS-FLI1 expression: high (no doxycycline)): -0.22 (active); cell viability (log2) (8.3 µM, library screen: screen3, EWS-FLI1 expression: low (doxycycline-induced shRNA knockdown)): -0.0084 (inactive); cell viability (log2) (25 µM, library screen: screen3, EWS-FLI1 expression: high (no doxycycline)): -1.66 (active); cell viability (log2) (25 µM, library screen: screen3, EWS-FLI1 expression: low (doxycycline-induced shRNA knockdown)): -0.632 (active)

Question: For COc1ccc(OC)c(CN2CCN(Cc3ccccc3F)CC2)c1, which “cell viability (log2)” value [3] is on record?
Answer: 0.0715 (inactive)

Question: What about the “cell viability (log2)” value [4] of the same compound?
Answer: 0.0693 (inactive)

Question: What about the “cell viability (log2)” value [5] of the same compound?
Answer: 0.123 (inactive)

Question: And the “cell viability (log2)” value [6]?
Answer: 0.0288 (inactive)

Question: With C=C1C2CCC3(C)C(c4ccoc4)OC(=O)CC13OC1CC(=O)C(C)(C)C(CC(=O)OC)C12C (stereo unspecified) as the compound, how does the “cell viability (log2)” value [3] read?
Answer: 0.0862 (inactive)

Question: What about the “cell viability (log2)” value [4] of the same compound?
Answer: 0.067 (inactive)

Question: What about the “cell viability (log2)” value [5] of the same compound?
Answer: 0.0511 (inactive)

Question: And the “cell viability (log2)” value [6]?
Answer: 0.0888 (inactive)
